Key:
Assay in all cases: thermal shift delta Tm vs DMSO control; higher = stronger stabilization (binding)
Conditions in all cases: 12.5 µM; protein concentration 2 µM
[1] = system: LOC_OS02G45750-cb003
How it was run: (§1)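 Rice kinase domain constructs were expressed in E. coli, purified, and tested by differential scanning fluorimetry with compound added in DMSO. Each well of a 96-well plate held 19.5 μl of 2 μM kinase in 100 mM potassium phosphate pH 7.5, 150 mM NaCl, 10% glycerol and 5 × SYPRO Orange, and fluorescence was read from 25°C to 95°C at 0.05°C/s. The melting temperature shift is the mean of triplicates, taken against protein with DMSO alone after Boltzmann fitting.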

[2] = system: LOC_OS02G54510-cb004
How it was run: as §1

[3] = system: LOC_OS03G04050-cb001
How it was run: as §1

[4] = system: LOC_OS03G12390-cb001
How it was run: as §1

[5] = system: LOC_OS03G27990-cb004
How it was run: as §1

[6] = system: LOC_OS03G50450-cb001
How it was run: as §1

[7] = system: LOC_OS03G50810-cb003
How it was run: as §1

[8] = system: LOC_OS04G35114-cb001
How it was run: as §1

[9] = system: T1, LOC_OS04G38480-cb003
T1 sequence (whole entry): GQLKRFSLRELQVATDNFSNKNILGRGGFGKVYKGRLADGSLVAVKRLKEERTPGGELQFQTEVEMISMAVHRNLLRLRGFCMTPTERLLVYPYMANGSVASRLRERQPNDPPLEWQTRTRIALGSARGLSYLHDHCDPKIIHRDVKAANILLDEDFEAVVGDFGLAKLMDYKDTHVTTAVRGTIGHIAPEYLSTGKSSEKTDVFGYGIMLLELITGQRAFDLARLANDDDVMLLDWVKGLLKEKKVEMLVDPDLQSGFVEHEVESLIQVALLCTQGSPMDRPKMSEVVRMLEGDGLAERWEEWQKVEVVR
How it was run: as §1

[10] = system: T2, LOC_OS04G41100-cb001
T2 sequence (whole entry): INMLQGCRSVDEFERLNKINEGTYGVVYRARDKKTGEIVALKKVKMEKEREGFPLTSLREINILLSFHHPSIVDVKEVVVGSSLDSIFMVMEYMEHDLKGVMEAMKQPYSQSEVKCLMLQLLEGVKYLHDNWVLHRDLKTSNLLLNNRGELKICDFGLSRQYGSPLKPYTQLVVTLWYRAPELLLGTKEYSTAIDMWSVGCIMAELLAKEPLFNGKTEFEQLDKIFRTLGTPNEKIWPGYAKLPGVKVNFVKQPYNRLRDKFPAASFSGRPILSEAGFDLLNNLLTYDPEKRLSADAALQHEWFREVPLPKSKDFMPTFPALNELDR
How it was run: as §1

Row | Structure (SMILES) | thermal shift delta Tm [1] [°C] | thermal shift delta Tm [2] [°C] | thermal shift delta Tm [3] [°C] | thermal shift delta Tm [4] [°C] | thermal shift delta Tm [5] [°C] | thermal shift delta Tm [6] [°C] | thermal shift delta Tm [7] [°C] | thermal shift delta Tm [8] [°C] | thermal shift delta Tm [9] [°C] | thermal shift delta Tm [10] [°C]
1 | Oc1ccc(Nc2nc(-c3ccc(Cl)cc3)cs2)cc1 | 0.87 | -1.06 | 1.13 | 1.19 | 1.07 | 1.19 | 1.34 | 2.45 | -1.18 | 0.69
2 | COc1ccc(-c2ccc3c(N4CCOCC4)nc(N4C[C@@H](C)O[C@@H](C)C4)nc3n2)cc1CO | 0.16 | -0.13 | -0.03 | 0.03 | 0.02 | -0.08 | -0.07 | 0.21 | 0.34 | 0.27
3 | CC(C)(C)c1cc(NC(=O)Nc2ccc(-c3cn4c(n3)sc3cc(OCCN5CCOCC5)ccc34)cc2)no1 [Quizartinib (AC220)] | -0.83 | 0.02 | -0.02 | 0.08 | 0.09 | -0.11 | 0.82 | 0.41 | 0.67 | 0.81
4 | CNC(=O)c1cc(Oc2ccc(NC(=O)Nc3ccc(Cl)c(C(F)(F)F)c3)cc2)ccn1 [Sorafenib] | 4.5 | 1.47 | 0.48 | 1.7 | 0.3 | 1.22 | 1.02 | 1.71 | 3.55 | 0.99
5 | COc1cccc2cc(-c3nc([C@H]4CC[C@H](C(=O)O)CC4)n4ncnc(N)c34)[nH]c12 | 0.26 | 0.38 | 0.31 | 0.34 | 0.03 | 0.32 | 0.58 | 3.43 | 0.98 | 0.32
6 | CN1CCN(c2ccc(Nc3cc(-c4cccc(-n5ccc6cc(C7CC7)cc(F)c6c5=O)c4CO)cn(C)c3=O)nc2)CC1 | 0.34 | -0.3 | 0.53 | -0.21 | 0.57 | 0.67 | 0.5 | 0.26 | 1.08 | 0.45
7 | N#C/C(=C(/N)Sc1ccc(N)cc1)c1ccccc1C(F)(F)F | -0.09 | 0.03 | 0.54 | -0.46 | 0.47 | -0.3 | -0.02 | 0.28 | 0.37 | 0.78
8 | O=c1cc(N2CCOCC2)oc2c(-c3cccc4c3sc3ccccc34)cccc12 | 1.11 | 0.33 | 0.66 | -0.18 | 0.6 | 0.91 | 0.32 | 0.58 | 0.87 | -0.31
9 | CNC(=O)c1nn(C)c2c1C(C)(C)Cc1cnc(Nc3ccc(N4CCN(C)CC4)cc3)nc1-2 | 7.62 | 0.71 | 0.62 | -0.14 | 1.08 | 0.91 | 4.16 | 7.06 | 1.96 | 0.65
10 | CO[C@H]1C[C@@H]2CC[C@@H](C)[C@@](O)(O2)C(=O)C(=O)N2CCCC[C@H]2C(=O)O[C@H]([C@H](C)C[C@@H]2CC[C@@H](OCCO)[C@H](OC)C2)CC(=O)[C@H](C)/C=C(\C)[C@@H](O)[C@@H](OC)C(=O)[C@H](C)C[C@H](C)/C=C/C=C/C=C/1C [Everolimus (RAD001)] | 0.22 | -0.05 | 0.59 | 0.14 | -0.04 | -0.1 | 0.05 | -0.39 | 0.94 | 0.65
11 | CC[C@H](CO)Nc1nc(NCc2ccccc2)c2ncn(C(C)C)c2n1 [Roscovitine (Seliciclib,CYC202)] | 0.1 | 0.11 | 0.22 | 0.14 | -0.05 | 0.28 | 0.02 | 0.57 | 0.99 | 0.53
12 | CNc1nc(Nc2cn(C(C)(C)C#N)nc2C)ncc1C(F)(F)F | 0.99 | 0.1 | 0.32 | 0.28 | 0.39 | 0.78 | 0.62 | 1.36 | 1.34 | 0.22
13 | CN1CCN(c2ccc3nc(-c4c(N)c5c(F)cccc5[nH]c4=O)[nH]c3c2)CC1 [Dovitinib (TKI-258) Dilactic Acid] | 16.3 | 1.95 | 0.96 | 4.57 | 8.19 | 5.49 | 1.54 | 9.41 | 1.48 | 0.82
14 | CCn1cc(-c2ccnc3[nH]c(-c4cccc(CN(C)C)c4)cc23)c(-c2ccc(NC(=O)N(C)C)cc2)n1 | 2.5 | 0.45 | 0.74 | 0.47 | 0.5 | 0.98 | 1.14 | 1.02 | 1.93 | 1.22
15 | O=C(Nc1ccc(-c2ccnc(Nc3ccc(N4CCOCC4)cc3)n2)cc1)C1CCCN1 (stereo not given) | 0.77 | 0.47 | 0.4 | 1.05 | 0.29 | 0.37 | 0.83 | 2.26 | 1 | 0.45
16 | CO[C@H]1C[C@@H]2CC[C@@H](C)[C@@](O)(O2)C(=O)C(=O)N2CCCC[C@H]2C(=O)O[C@H]([C@H](C)C[C@@H]2CC[C@@H](O)[C@H](OC)C2)CC(=O)[C@H](C)/C=C(\C)[C@@H](O)[C@@H](OC)C(=O)[C@H](C)C[C@H](C)/C=C/C=C/C=C/1C [Rapamycin (Sirolimus)] | 0.22 | 0 | 0.5 | 0.3 | 0.16 | 0.2 | -0.04 | 0.52 | 1.63 | 0.69
17 | COc1cc2nccc(Oc3ccc(NC(=O)C4(C(=O)Nc5ccc(F)cc5)CC4)cc3)c2cc1OC | 1.97 | 1.19 | 0.5 | 0.4 | 0.27 | 0.3 | 0.76 | 1.45 | 2.61 | 0.93
18 | Oc1c(F)cc(-c2cnccc2-c2ccc(N3CCOCC3)cc2)cc1F | 0.77 | 0.07 | 0.28 | -0.05 | 0.11 | 0.25 | 0.2 | 1.09 | 0.6 | 0.44
19 | Nc1ncc(-c2ccnc(Nc3ccncc3)n2)c(CC2CC2)n1 | 2.65 | 0.44 | 0.08 | 0.7 | 0.32 | 0.09 | 0.92 | 1.69 | 2.3 | 0.78
20 | C[C@@]1(C(=O)Nc2ccc(F)nc2)CCCN1c1nc(Nc2cc(C3CC3)n[nH]2)c2cccn2n1 | -1.4 | 2.49 | 0.25 | 0.55 | 0.21 | -0.6 | 1.17 | 2.02 | 1.6 | 0.62
